From the OligoGym collection

Each sequence was assayed against COL4A3BP (assay: pooled miR-30 sensor sort-seq; sequence = guide strand). Settings: shRNA.
Note: reference of the scale not given here.

| Sequence | sensor-assay potency score (higher = more potent) |
| --- | --- |
| TTAGCTACATATGTAATCTTGC | 0.206 |
| TCGACATTCATCAAAATCGTGA | -0.678 |
| TTGTAGGAAAGTCATCTTCATC | -1.71 |
| TTATTTTTCAAAACTACCCAAC | -0.396 |
| TTCTCTTCTGTATACCTTCATT | -1.23 |
| TTGCATAGAATGTTGTCCCTGC | 0.716 |
| TTCTTCTACAACCAACTGCCAA | -0.938 |
| TAACTTTTCTTTATTGCCGTTG | -0.347 |
| TACTTCTCTTCTGTATACCTTC | -0.012 |
| TTCTCCTTCTTCTACAACCAAC | -1.55 |

What follows are sequences tested against COMMD10 in the same assay as above. Settings: shRNA.

| Sequence | sensor-assay potency score (higher = more potent) |
| --- | --- |
| TTAACAATGATCTCTATTGGTT | -0.722 |
| TTGAGCAGAGTGAGCCATCTGA | -0.146 |
| TTCTACTAAGGTACACATCTTA | 0.49 |
| TTGTATAGTCTCTAGCTTGTTA | 0.109 |
| TATTGTTTCAAGAACTAGGTGA | 0.412 |
| TGCTTGTATAGTCTCTAGCTTG | -1.08 |
| TTGCATTTATCAGTGACACTGC | 0.191 |
| TTGTCTAAGATGAATGTTCTCT | 0.187 |
| TAAGGTACACATCTTATCTTGT | 0.795 |
| TTTTTGAAGAATCCGAGTGAGC | -1.13 |
| TAGAAATCAAACAACTCCTTGT | 0.836 |
| TTCCACAAGAACTTTCTCCAGG | -0.261 |

Each sequence was assayed against COMMD1 in the same assay as above. Settings: shRNA.

| Sequence | sensor-assay potency score (higher = more potent) |
| --- | --- |
| TTGCCATCAACTCTCCAGCTCA | -1.2 |
| TTTGACCTCATCAAATTCCAAA | -0.935 |
| TTTCAACAACTCCAACTCCTTC | -0.622 |
| TTCTTCTACCTCTGACAGCGTC | -0.845 |
| TGATACTTTCTTCTACCTCTGA | -0.273 |
| TTGAGCTGAGTGCCTTGACTGA | -0.799 |
| TTTGTCTTGTGGCTCTTCCAGA | -0.37 |
| TTTGGAAATGACAGCAGCTTGG | -0.686 |
| TATAATGGCAACAGGTGTGTGT | 0.267 |
| TTCTACCTCTGACAGCGTCTTC | -0.88 |
| TTGACTGAGACTTGCCATCAAC | -1.5 |
| TTTTGTCTTGTGGCTCTTCCAG | -0.915 |

The sequences below were run against COMMD8 in the same assay as above. Settings: shRNA.

| Sequence | sensor-assay potency score (higher = more potent) |
| --- | --- |
| TATTTTGTGAAGAAGCTGCGGG | 0.366 |
| AACAGTGTGATAATCTTGGTAC | -0.396 |
| TTCTTTTACATCTAGATGCAGG | -0.776 |
| TATTGCTGCTTTCTCAGCCTGG | -0.453 |
| AATTATTTTGTGAAGAAGCTGC | 0.272 |
| TTTCTCTTGACAGAGCCTGTTT | -0.392 |
